Assay results: PubChem BioAssay

target: Tumor necrosis factor receptor superfamily member 10B (Homo sapiens) (UniProt O14763); test: TRAIL sensitizers in caspase-8 expressing neuroblastoma cells, dose response, NB7 cells plus caspase-8, luminescence, panel (AID 652002); details: NB7 neuroblastoma +caspase-8, TRAIL sensitization, luminescence viability, NB7+Caspase-8, with TRAIL, run 1; at 12.5 µM (top of the series)
Sequence (O14763 whole entry, looked up): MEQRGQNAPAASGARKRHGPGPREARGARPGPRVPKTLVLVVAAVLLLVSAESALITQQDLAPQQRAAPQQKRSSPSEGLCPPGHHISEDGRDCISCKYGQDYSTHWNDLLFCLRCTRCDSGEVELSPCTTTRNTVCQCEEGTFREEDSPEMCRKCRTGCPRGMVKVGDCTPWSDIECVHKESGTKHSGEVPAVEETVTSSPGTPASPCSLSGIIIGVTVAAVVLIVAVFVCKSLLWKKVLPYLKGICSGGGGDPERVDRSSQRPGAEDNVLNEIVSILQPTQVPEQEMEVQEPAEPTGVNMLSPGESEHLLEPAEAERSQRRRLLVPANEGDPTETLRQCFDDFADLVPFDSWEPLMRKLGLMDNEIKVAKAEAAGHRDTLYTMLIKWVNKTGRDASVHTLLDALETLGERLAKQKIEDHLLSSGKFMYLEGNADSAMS

In order of rising activity, % sensitization:
1. CC(C)C[C@H](NC(=O)c1nc[nH]c1C(=O)N[C@@H](CCCCNC(=O)OC(C)(C)C)C(=O)OC(C)(C)C)C(=O)OCc1ccccc1  -36.8%
2. COc1ccccc1/C=C/C=N/n1c(-c2cc(-c3ccccc3)n[nH]2)n[nH]c1=S  -29.9%
3. COc1cc(SC#N)ccc1N=Cc1c(C)[nH]n(-c2ccc(Cl)cc2)c1=O  -29.2%
4. CC(C)(C)OC(=O)NCc1ccc(NC(=O)c2nc[nH]c2C(=O)N[C@@H](Cc2ccccc2)C(=O)OCc2ccccc2)cc1  -11%
5. O=C(c1cnc(Cl)c(Cl)c1)N1CCN(S(=O)(=O)c2ccc3ccccc3c2)CC1  -9.83%
6. CCCCc1nc(NCCN)c(C#N)c2c1CSC(C)(C)C2  -8.34%
7. Cc1cc(NC(=O)C2CCCC2)nc2c1c(=O)oc1ccccc12  15%
8. C/C(=N\NC(=O)c1csc(C)c1C)c1ccco1  34.8%
9. Cc1cc2nc3ccc(N(C)C)cc3nc2cc1N  38.9%
10. c1ccc(Nc2nnc(-c3cccnc3)s2)cc1  46.2%
11. COc1cccc(NC(=O)Nc2nccc(C)n2)c1  46.7%
12. O=C(Nc1ccc2[nH]ccc2c1)c1cccs1  48.2%

target: Tumor necrosis factor receptor superfamily member 10B (Homo sapiens) (UniProt O14763); test: as above; details: NB7 neuroblastoma +caspase-8, TRAIL sensitization, luminescence viability, NB7+Caspase-8, with TRAIL, run 2; at 12.5 µM (top of the series)

In order of falling activity, % sensitization:
1. O=C(Nc1ccc2[nH]ccc2c1)c1cccs1  52.7%
2. COc1cccc(NC(=O)Nc2nccc(C)n2)c1  47.6%
3. c1ccc(Nc2nnc(-c3cccnc3)s2)cc1  42.2%
4. Cc1cc2nc3ccc(N(C)C)cc3nc2cc1N  39.1%
5. C/C(=N\NC(=O)c1csc(C)c1C)c1ccco1  13.8%
6. CC(C)(C)OC(=O)NCc1ccc(NC(=O)c2nc[nH]c2C(=O)N[C@@H](Cc2ccccc2)C(=O)OCc2ccccc2)cc1  1.84%
7. CCCCc1nc(NCCN)c(C#N)c2c1CSC(C)(C)C2  -1.9%
8. Cc1cc(NC(=O)C2CCCC2)nc2c1c(=O)oc1ccccc12  -6.85%
9. COc1ccccc1/C=C/C=N/n1c(-c2cc(-c3ccccc3)n[nH]2)n[nH]c1=S  -8.86%
10. O=C(c1cnc(Cl)c(Cl)c1)N1CCN(S(=O)(=O)c2ccc3ccccc3c2)CC1  -9.66%
11. COc1cc(SC#N)ccc1N=Cc1c(C)[nH]n(-c2ccc(Cl)cc2)c1=O  -11.6%
12. CC(C)C[C@H](NC(=O)c1nc[nH]c1C(=O)N[C@@H](CCCCNC(=O)OC(C)(C)C)C(=O)OC(C)(C)C)C(=O)OCc1ccccc1  -15.7%
